Screening results deposited in PubChem by several laboratories.
HIF-2a inh: inhibitors of HIF-2a; 786-0 RCC cells HIF-2a reporter, luciferase luminescence, overnight; inhibition, % at 18.8 µM; AID 624352; hit rate 0.72% among 360,000;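 active means inhibition of the luminescence signal of 40% or more relative to plate controls, in a single-dose primary screen at 18.75 µM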
PAX8 inh HTS: lowers PAX8-driven luciferase in RMG-I cells; RMG-I TPO-luciferase reporter, SteadyGlo, 24 h; inhibition, % at 12.6 µM; hit rate 1.2% among 360,000; AID 652154;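 active means mean replicate inhibition at least 60% with every replicate also reaching 60%; inconclusive means only one of the two criteria is met; inactive means mean below 60% and not all replicates reaching 60%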;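 further: luciferase light reporting Pax8 driven TPO promoter activity; plate controls were median of neutral control wells for no effect and mitoxantrone controls for full effect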
EBV LMP1 NFkB: inhibitors of Epstein-Barr LMP1-induced NF-kappaB reporter. inhibition, % at 12.5 µM. hit rate 0.69% among 350,000. LMP1-induced NF-kappaB luciferase reporter cells, luminescence; in the data active means inhibition above about 41%; inconclusive means no clear call, values can overlap the other calls;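 further: 0% = neutral control wells and 100% = reference inhibitor control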
Shn3 3UTR inh: inhibitors of Schnurri-3 3'UTR reporter in osteoblasts; Clone20 osteoblast Shn3 3'UTR firefly luciferase, 24 h; inhibition, % at 12.5 µM; hit rate 0.52% among 360,000; AID 588674;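 active means mean inhibition of at least 75% with every replicate also reaching 75%; inconclusive means mean inhibition at least 75% but some replicate below; inactive means mean inhibition below 75%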;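 further: 0% = median of neutral control wells and 100% = pilot-screen positive control compound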
Peg3 promoter: Peg3 promoter activity inhibition; hit rate 1.7% among 360,000; HeLa PEG-Prom luciferase reporter, luminescence, overnight; inhibition, % at 20 µM;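 active means inhibition of at least 50% at 20 µM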
MITF TRPM1 inh: MITF TRPM1 promoter inhibition in SK-MEL-5 cells; SK-MEL-5 TRPM1 promoter luciferase, 24 h; inhibition, % at 12.5 µM; hit rate 0.83% among 330,000; AID 488899;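 active means mean inhibition across replicates of 60% or more, whatever share of single replicates reaches that level; inconclusive means some that reach 60%, reason not given; inactive means mean inhibition across replicates below 60%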
Numbers without * were called inactive; u = inconclusive; x = no result shown. Hits are enriched below; roughly 2.8% of the tested compounds scored in any of these assays.

SMILES	HIF-2a inh	PAX8 inh HTS	EBV LMP1 NFkB	Shn3 3UTR inh	Peg3 promoter	MITF TRPM1 inh
Cc1nc2c(c(=O)c3ccccc3n2C)c(=O)n1C1CCCCCC1	-94	-40	-4	-19	-95	-36
CN(C)C(=O)c1cccc(-c2ccc3c(c2)[C@H]2[C@H](CCN2C(=O)Nc2cccc(F)c2)[C@@H](CO)N3C)c1	x	7	x	x	x	x
CC(=O)Nc1ccc(SCC(=O)c2cc(C)n(-c3ccccc3F)c2C)cc1	50*	-36	-16	6	18	0
Oc1c(Cl)cc(Cl)cc1C1=NNC(c2ccc(Cl)cc2)C1 (centres undefined)	-34	x	49*	-56	-60	-3
O=S(=O)(/N=S1\CC=CCN1S(=O)(=O)c1ccccc1)c1ccccc1 (centres undefined)	13	13	-4	94*	0	-7
O=C(C[C@@H]1C[C@@H]2c3cc(NS(=O)(=O)c4ccc(F)cc4)ccc3O[C@@H]2[C@@H](CO)O1)NCc1ccccc1	x	17	x	x	x	x
Cc1ccccc1N=C1N=C(N)c2ccccc21	11	138*	-16	1	3	6
O=C1CC(Sc2ncccn2)C(=O)N1c1ccccc1 (centres undefined)	8	2	-2	-6	5	7
O=C(C[C@H]1CC[C@@H]2[C@H](COC[C@H](O)CN2Cc2ccc(F)cc2)O1)NCc1ccccc1Cl	x	2	x	x	x	x
Cc1cc(C)c2c(NC(=O)CCl)nn(C)c2n1	10	26	-31	-13	52*	4
C[C@@H]1CN([C@H](C)CO)C(=O)c2cc(NS(=O)(=O)c3ccc(Cl)cc3)ccc2O[C@@H](C)CCCCO[C@H]1CN(C)Cc1ccc(Cl)c(Cl)c1	x	113*	x	x	x	x
C[C@H]1CN([C@@H](C)CO)C(=O)c2c(c3ccccc3n2C)-c2ccccc2CO[C@@H]1CN(C)C(=O)CCC(F)(F)F	x	65*	x	x	x	x
O=C(NCc1ccco1)C1CCCN(S(=O)(=O)c2ccc(Br)cc2)C1 (centres undefined)	17	131*	-4	3	2	2
CC(=O)Oc1ccccc1C(=O)Nc1ccccc1	-183	-118	-12	-68	-159	-42
CN(C)c1ccc(/C=C2\CCC/C(=C\c3ccccc3)C2=O)cc1	-102	-10	-21	23	-110	-5
CCCc1[nH]nc2c1C(c1cn[nH]c1-c1ccc(F)cc1)C(C#N)=C(N)O2 (centres undefined)	22	x	10	-1	28	61*
CC1=NN(C(N)=S)C(=O)C1N=Nc1cccc(C(=O)O)c1 (centres undefined)	46*	21	49*	15	28	19
O=C1N(c2ccccc2C(F)(F)F)OC1(Cc1ccccc1)c1ccccc1 (centres undefined)	-9	24	9	-12	58*	14
COc1cccc(C#Cc2cnc3c(c2)C(=O)N([C@@H](C)CO)C[C@H](C)[C@@H](CN(C)C)O3)c1	x	-29	x	x	x	x
Cc1ccc(NC(=O)Cn2nc(C)c3ccccc3c2=O)cc1F	10	2	44*	-2	11	3
CN1[C@@H]2c3ccc(-c4ccccc4)c(=O)n3C[C@H]1[C@H](CO)[C@H]2C(=O)NC1CCCCC1	x	10	x	x	x	x
O=C(CN1c2ccccc2Sc2ccccc21)NNC(=S)Nc1ccc(Cl)cc1Cl	0	x	3	11	50*	-3
Cc1ccc(-c2cnc3c(c2)C(=O)N([C@@H](C)CO)C[C@@H](C)[C@H](CN(C)C(=O)c2cccc(F)c2)O3)cc1	x	-7	x	x	x	x
NCCCn1c(C(=O)c2cc(Cl)c(N)c(Cl)c2)c2ccc([N+](=O)[O-])cc2[n+]1[O-]	17	70*	32	6	57*	54
CCOCC(=O)NC1CCc2cc(OC)c(OC)c(OC)c2-c2ccc(SC)c(=O)cc21 (centres undefined)	23	86*	-4	2	-9	46
SMILES	HIF-2a inh	PAX8 inh HTS	EBV LMP1 NFkB	Shn3 3UTR inh	Peg3 promoter	MITF TRPM1 inh
COc1cccc(C(=O)Nc2ccc3c(c2)C(=O)N(C)C[C@@H](OC)[C@@H](C)CN(C(C)=O)[C@H](C)CO3)c1	x	-11	x	x	x	x
C[C@H](CO)N1C[C@H](C)[C@@H](CN(C)S(=O)(=O)c2ccc(Cl)cc2)Oc2c(NC(=O)c3nc4ccccc4s3)cccc2C1=O	x	72*	x	x	x	x
CCCCC[C@H](O)/C=C/[C@H]1CCC(=O)[C@@H]1CCCCCCC(=O)N1CCCCC1CO (some centres undefined)	2	70*	10	28	63*	13
C/C=C/c1ccc([C@H]2[C@@H](CO)N(Cc3cccc(F)c3)C23CN(C(=O)CC)C3)cc1	x	5	x	x	x	x
COC(=O)c1ccc2nc(NC(=O)C(C)(C)C)sc2c1	39	13	5	34	8	-1
C[C@@H]1CN([C@@H](C)CO)C(=O)c2cc(NC(=O)CCCCCC(=O)Nc3ccccc3N)ccc2O[C@@H]1CN(C)S(=O)(=O)c1cn(C)cn1	x	9	x	x	x	x
COC(=O)C1=C(C)N(Cc2ccccc2)C(=NCC(C)C)N[C@H]1c1cccc(C(F)(F)F)c1	-9	x	-4	7	103*	96*
O=C(C[C@@H]1C[C@@H]2c3cc(NS(=O)(=O)c4ccc(F)cc4)ccc3O[C@@H]2[C@@H](CO)O1)NCc1ccc(Cl)cc1	x	39	x	x	x	x
COc1cc(-c2cnc3c(NC=O)cc(-c4ccccc4)cn23)cc(OC)c1OC	-16	92*	x	-2	10	x
C[C@@H]1CCCCO[C@@H](CN(C)Cc2ccc(C(F)(F)F)cc2)[C@@H](C)CN([C@H](C)CO)C(=O)c2cc(NS(=O)(=O)c3ccc(F)cc3)ccc2O1	x	-2	x	x	x	x
C[C@@H]1CN([C@H](C)CO)C(=O)Cc2cc(NC(=O)Cc3ccccc3)ccc2O[C@@H]1CN(C)Cc1ccc(C(F)(F)F)cc1	x	86*	x	x	x	x
C[C@H](CO)N1C[C@H](C)[C@@H](CN(C)C(=O)NC2CCCCC2)Oc2cc(C#Cc3cccc(F)c3)ccc2S1(=O)=O	x	16	x	x	x	x
COc1ccc(NC(=O)Nc2ccc3c(c2)C(=O)N([C@H](C)CO)C[C@@H](C)[C@H](CN(C)Cc2ccc(C(F)(F)F)cc2)OCCCC[C@@H](C)O3)cc1	x	51	x	x	x	x
COc1ccc(-c2csc3ncn(-c4ccccc4)c(=O)c23)cc1OC	25	19	3	21	15	6
C[C@@H]1CN([C@@H](C)CO)C(=O)c2cc(NC(=O)C3CCCCC3)ccc2O[C@@H]1CN(C)Cc1ccncc1	x	-12	x	x	x	x
COc1ccc(CN(C)C[C@H]2Oc3ccc(NS(=O)(=O)c4cn(C)cn4)cc3C(=O)N([C@H](C)CO)C[C@H]2C)cc1	x	-10	x	x	x	x
O=C(c1ccccn1)N1CC=C(c2ccccc2)CC1	-2	2	9	11	-29	-2
CN1CCN(c2ccc(NC(=S)NC(=O)c3cccc4ccccc34)cc2)CC1	-38	-14	-11	6	69*	64*
CC(C)C[C@@H](CO)N(Cc1ccccc1)S(=O)(=O)N(Cc1ccccc1)[C@@H](CO)CC(C)C	13	x	-9	90*	85*	13
C[C@@H]1CN([C@H](C)CO)C(=O)c2cc(/C=C/c3ccccc3)cnc2O[C@@H]1CN(C)C(=O)c1cccnc1	x	-17	x	x	x	x
COc1ccc(OCc2nc(N)nc(Nc3ccccc3OC)n2)cc1	-18	18	24	9	-20	-5
